Test results as given in PubChem BioAssay AID1159580 (chemical genetic matrix, 2015).
Where “and” joins values, the source holds several entries; their conditions need not be identical. Equal entries are not always repeated. About 2,000 (36%) of roughly 5,500 compounds were called active. About 18% were inconclusive and are not listed. Rule as the data show it: active = normalized growth mostly below about 0.91 (no sharp cut-off); inconclusive = no clear call, values can overlap the other calls; inactive = mostly above about 0.92. The list shows a part of the results.

Assay: chemical genetic growth profiling, strain panel (AID 1159580);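 also: tested at 20 µM; growth read once vehicle control cultures reached saturation at 30 °C; 1 = growth at the plate median or of vehicle wells; lower values mean less growth of the strain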
Conditions: S. cerevisiae deletion strains, growth OD

Measured: normalized growth

CC(C)=CCC[C@](C)(O)C1CC=C(C)CC1 (stereo partly specified)
inactive: locus YAL021C, strain ccr4, stronger effect = lower value 0.958 | locus YAL026C, strain drs2, stronger effect = lower value 0.987 | locus YAL030W, strain snc1, stronger effect = lower value 0.994 | locus YBL061C, strain skt5, stronger effect = lower value 0.98 | locus YBR009C, strain hhf1, stronger effect = lower value 0.996 | locus YBR021W, strain FUR4, stronger effect = lower value 0.966 | locus YBR023C, strain chs3, stronger effect = lower value 0.981 | locus YBR171W, strain sec66, stronger effect = lower value 0.967 | locus YBR229C, strain ROT2, stronger effect = lower value 1.02 | locus YBR231C, strain swc5, stronger effect = lower value 1 | locus YBR279W, strain paf1, stronger effect = lower value 0.99 | locus YCL011C, strain gbp2, stronger effect = lower value 0.979 | locus YCL016C, strain dcc1, stronger effect = lower value 0.992 | locus YCL029C, strain bik1, stronger effect = lower value 1 | locus YCL061C, strain MRC1, stronger effect = lower value 0.982 | locus YCL069W, strain vba3, stronger effect = lower value 0.987 | locus YCR088W, strain abp1, stronger effect = lower value 0.986 | locus YDL005C, strain med2, stronger effect = lower value 0.971 | locus YDL035C, strain GPR1, stronger effect = lower value 0.984 | locus YDL040C, strain nat1, stronger effect = lower value 1 | locus YDL074C, strain BRE1, stronger effect = lower value 0.995 | locus YDL101C, strain DUN1, stronger effect = lower value 1.02 | locus YDL134C, strain PPH21, stronger effect = lower value 1.02 | locus YDL185W, strain tfp1, stronger effect = lower value 0.987 | locus YDL192W, strain arf1, stronger effect = lower value 0.969 | locus YDR001C, strain nth1, stronger effect = lower value 0.994 | locus YDR069C, strain doa4, stronger effect = lower value 0.995 | locus YDR101C, strain arx1, stronger effect = lower value 0.976 | locus YDR137W, strain rgp1, stronger effect = lower value 0.972 | locus YDR159W, strain sac3, stronger effect = lower value 1 | locus YDR162C, strain NBP2, stronger effect = lower value 1.04 | locus YDR195W, strain ref2 1 | locus YDR297W, strain sur2, stronger effect = lower value 1.01 | locus YDR318W, strain mcm21, stronger effect = lower value 1 | locus YDR334W, strain swr1, stronger effect = lower value 0.985 | locus YDR335W, strain msn5, stronger effect = lower value 0.984 | locus YDR388W, stronger effect = lower value 1 | locus YDR392W, strain spt3, stronger effect = lower value 0.906 | locus YDR502C, strain sam2, stronger effect = lower value 0.973 | locus YEL003W, strain gim4, stronger effect = lower value 0.983 | locus YEL037C, strain rad23, stronger effect = lower value 0.978 | locus YEL061C, strain CIN8 (second series), stronger effect = lower value 0.983 | locus YEL061C, strain CIN8, stronger effect = lower value 1.02 | locus YER015W, strain faa2, stronger effect = lower value 0.987 | locus YER016W, strain bim1, stronger effect = lower value 0.987 | locus YER110C, stronger effect = lower value 0.982 | locus YER111C, strain swi4, stronger effect = lower value 0.969 | locus YER155C, strain BEM2 (second series), stronger effect = lower value 0.985 | locus YER155C, strain BEM2, stronger effect = lower value 1.02 | locus YER167W, strain BCK2, stronger effect = lower value 1.01 | locus YFR010W, strain ubp6, stronger effect = lower value 0.976 | locus YGL078C, strain dbp3, stronger effect = lower value 0.97 | locus YGL086W, strain mad1, stronger effect = lower value 0.976 | locus YGL167C, strain pmr1, stronger effect = lower value 0.982 | locus YGL173C, strain kem1, stronger effect = lower value 0.981 | locus YGL227W, strain vid30, stronger effect = lower value 0.981 | locus YGL240W, strain doc1, stronger effect = lower value 0.994 | locus YGL248W, strain PDE1, stronger effect = lower value 1.02 | locus YGL253W, strain hxk2, stronger effect = lower value 0.959 | locus YGR135W, strain pre9, stronger effect = lower value 1.01 | locus YGR252W, strain gcn5, stronger effect = lower value 0.962 | locus YHR013C, strain ard1, stronger effect = lower value 0.997 | locus YHR027C, strain rpn1, stronger effect = lower value 0.999 | locus YHR030C, strain SLT2, stronger effect = lower value 1.02 and 1 | locus YHR079C, strain IRE1 (second series), stronger effect = lower value 0.98 | locus YHR079C, strain IRE1, stronger effect = lower value 0.988 | locus YHR094C, strain hxt1, stronger effect = lower value 0.985 | locus YHR129C, strain ARP1, stronger effect = lower value 1.02 | locus YHR142W, strain chs7, stronger effect = lower value 0.953 | locus YHR200W, strain rpn10, stronger effect = lower value 1 | locus YIL066C, strain RNR3, stronger effect = lower value 1.02 | locus YIL073C, strain SPO22, stronger effect = lower value 1.02 | locus YIL125W, strain kgd1, stronger effect = lower value 0.997 | locus YIR030C, strain dcg1, stronger effect = lower value 0.991 | locus YJL092W, strain hpr5, stronger effect = lower value 0.958 | locus YJL095W, strain BCK1 (second series), stronger effect = lower value 0.976 | locus YJL095W, strain BCK1, stronger effect = lower value 1.04 and 0.993 | locus YJL115W, strain asf1, stronger effect = lower value 0.988 | locus YJL129C, strain trk1, stronger effect = lower value 0.973 | locus YJL134W, strain LCB3, stronger effect = lower value 1.01 | locus YJL154C, strain vps35, stronger effect = lower value 0.995 | locus YJL164C, strain tpk1, stronger effect = lower value 1 | locus YJL166W, strain qcr8, stronger effect = lower value 0.989 | locus YJL168C, strain set2, stronger effect = lower value 0.987 | locus YJL187C, strain SWE1 (second series), stronger effect = lower value 1.03 | locus YJL187C, strain SWE1, stronger effect = lower value 0.987
